Measured values from PubChem BioAssay (NCI).
Compounds without any hit were thinned out: in the full panel of roughly 83,000, 20% have a hit.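 48-hour exposure, single concentration, 96-well plates; percent growth endpoint where 0 means no net growth. Active: below 10.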 A number with no mark means an inactive call. Active and inactive are the calls of the source.

test system: HL-60(TB) leukemia; assay: NCI-60 one-dose screen, 48 h (100 = growth as untreated, 0 = no growth, -100 = all killed); conditions: 10 µM unless noted

Compound	growth
C[C@H](C(=O)N[C@@H](Cc1ccc(-c2ccccc2)cc1)C(=O)NC1CC(C)(C)NC(C)(C)C1)c1ccc(-c2ccccc2)c(F)c1	-59.1% (active)
O=C(O)CSCSCC(=O)O	98.5%
CN1CCC(CNc2cc(C3(C(=O)Nc4cc(C(=O)Nc5ccc(Cl)c(C(F)(F)F)c5)ccc4F)CC3)ncn2)CC1	-7.85% (active)
CSc1nc(-c2ccc(F)cc2)c(C#N)c(N2CCOCC2)n1	79.6%
Nc1nccc(OCCO)n1	88.5%
COc1ccc2nccc(/C=C/c3ccnc4ccc(OC)cc34)c2c1	63.5%
C=C(C)[C@@H]1CC[C@]2(C(=O)OC)CC[C@]3(C)[C@H](CC[C@@H]4[C@@]5(C)C/C(=C/c6cccc(I)c6)C(=O)C(C)(C)[C@@H]5CC[C@]43C)[C@@H]12	97.6%
NC(C(=O)O)C(O)c1ccco1 (stereo not given)	116%
Nc1cnc(C(=O)NNc2nc3cc(F)ccc3n3cccc23)cn1	12.1%
COC(=O)C1NC(=S)N(c2ccc(Cl)cc2)C1/C=C/c1ccccc1 (stereo not given)	92.8%
Cc1ccc2nc(-c3ccc(-n4on4-c4ccc(/C=C/c5ccc(-n6on6-c6ccc(-c7nc8ccc(C)cc8s7)cc6)cc5S(=O)(=O)O)c(S(=O)(=O)O)c4)cc3)sc2c1	101%
CCCCCCCCCCCCCCCCOc1ccccc1NC(=O)CC(C)=O	98%
COc1cc2c(=O)n(CCCN(C)C)c3c4cc[nH]c4ncc3c2cc1OC	75.3%
COC(=O)C1=C(C(=O)OC)C23C=C(C)C1C2=C(C)C1(CC1)[C@@](C)(O)C3=O (stereo not given in full)	25.6%
Cc1cccc(C)c1NC(=O)CSC(=S)N1CCN(CCOCCO)CC1	88.7%
CNC(=S)NC(C)(C)C	92.6%
c1nc2ccc(-c3cc4ccc5[nH]ncc5c4c4c3CCCC4)cc2[nH]1	30.9%
O=C(/C=C/c1cccc(O)c1)c1cccc(-n2cc(-c3ccc(Cl)cc3)[nH]c2=O)c1	-6.19% (active)
CC[C@]12C=CCN3CC[C@@]4(c5ccc(OC)cc5N(C)[C@H]4[C@@](O)(C(=O)OC)[C@@H]1OC(=O)CCC(=O)O[C@H]1CC[C@H]4[C@@H]5CCC6=CC(=O)CC[C@@H]6[C@H]5CC[C@]14C)[C@@H]32	-37.9% [100 µM] (active)
Cc1ccc(N=C=C(c2ccccc2)c2ccccc2)cc1	18.6%

Compound	growth
COC(=O)c1ccc(NC(=O)CSc2nc(-c3ccc(F)cc3)nc3ccccc23)cc1	94.3%
COc1ccc(C2SCC(=O)N2NC(=O)c2ccc(NC(=O)c3ccccn3)cc2)cc1OC (stereo not given)	110%
CN(C)c1ccc(CNC(C(=O)c2ccccc2)c2ccccc2)cc1 (stereo not given)	97.1%
COc1ccc(OC)c(/C=C2\Oc3cc(O)ccc3C2=O)c1	95.7%
C=C1C(=O)O[C@H]2[C@H]1CC/C(COC(=O)/C=C\C(=O)NCc1ccc(Cn3c(=O)sn(CCCC)c3=O)cc1)=C\CC[C@@]1(C)O[C@@H]21	-45.6% (active)
CCn1c(SCC(=O)Nc2cc(C(F)(F)F)ccc2Cl)nc2ccccc2c1=O	19.3%
O=C(Nc1ccc2[nH]c3ccccc3c2c1)c1ccccc1Cl	9.41% (active)
Cc1ccc(-c2nc(C#N)c(S(=O)(=O)N(C)C)o2)cc1	0.829% (active)
Cc1cn(-c2cc(NC(=O)c3cccc(C#Cc4cccc5[nH]nc(N)c45)c3)cc(C(F)(F)F)c2)cn1	12.5%
CC([C@H]1CCC2C3CCC4C[C@@H](N)CC[C@]4(C)C3CC[C@@]21C)N(C)C (stereo not given in full)	30.6%
CCCCCCCCO/N=C\c1c2c(O)c3c(O)c(C)c4c(c3c1O)C(=O)C(C)(O/C=C\C(OC)C(C)C(OC(C)=O)C(C)C(O)C(C)C(O)C(C)/C=C\C=C(\C)C(=O)N2)O4 (stereo not given)	-10.2% (active)
Nc1ncnc2c1ccn2-c1cccc(NC(=O)c2ccc(N3CCOCC3)c(C(F)(F)F)c2)c1	54.1%
COC(=O)[C@]12CC[C@@H](C)[C@H](C)[C@@H]1C1=CC[C@@H]3[C@@]4(C)C(C=O)=C[C@@](C)(CO)C4=CC[C@@]3(C)[C@]1(C)CC2	16.1%
CCCCCCN(CCCCCC)CC(O)c1ccc2c3c(cccc13)CC2 (stereo not given)	64.6%
O=C(c1ccc(Nc2nccc(NCCCNc3ccnc4cc(Cl)ccc34)n2)cc1)N1CCCCC1	22.4%
O=C1c2cccc3cccc(c23)C(=O)N1CCCCCN1CCN(CCCCCOc2ccc(-c3nc4ccc(N5CCOCC5)cc4[nH]3)cc2)CC1	3.01% (active)
Clc1cc(Cl)cc(Nc2ccc3cc(OCCCN4CCOCC4)ccc3n2)c1	26.7%
O=c1oc2ccccc2cc1-c1csc(N=Nc2c(O)[nH]c3ccc(Br)cc23)n1	106%
N#CSCC1CC(O)(c2ccccc2)C(c2ccccc2)C(c2ccc(Cl)cc2)O1 (stereo not given)	-1.83% (active)
S=c1ssnc1-c1cccs1	95.1%
